Results with a measured potency or affinity are listed apart. Active and inactive are the calls of the source.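 Rule for the calls: active = TRPC4 ion channel inhibited over 30% at some tested dose, with a fitted dose response curve; inactive = no inhibition or no dose response curve.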
biological target: Short transient receptor potential channel 4 (Mus musculus) (UniProt Q9QUQ5); assay: TRPC4 inhibitor concentration-response, dose response, cell-based, HEK293 TRPC4/mu-opioid, DAMGO stimulus, Fluo-4 (AID 492994); conditions: HEK293 TRPC4/mu-opioid cells, Fluo-4 calcium flux, DAMGO-activated; series mostly up to 20 µM
Sequence (Q9QUQ5 whole entry, looked up): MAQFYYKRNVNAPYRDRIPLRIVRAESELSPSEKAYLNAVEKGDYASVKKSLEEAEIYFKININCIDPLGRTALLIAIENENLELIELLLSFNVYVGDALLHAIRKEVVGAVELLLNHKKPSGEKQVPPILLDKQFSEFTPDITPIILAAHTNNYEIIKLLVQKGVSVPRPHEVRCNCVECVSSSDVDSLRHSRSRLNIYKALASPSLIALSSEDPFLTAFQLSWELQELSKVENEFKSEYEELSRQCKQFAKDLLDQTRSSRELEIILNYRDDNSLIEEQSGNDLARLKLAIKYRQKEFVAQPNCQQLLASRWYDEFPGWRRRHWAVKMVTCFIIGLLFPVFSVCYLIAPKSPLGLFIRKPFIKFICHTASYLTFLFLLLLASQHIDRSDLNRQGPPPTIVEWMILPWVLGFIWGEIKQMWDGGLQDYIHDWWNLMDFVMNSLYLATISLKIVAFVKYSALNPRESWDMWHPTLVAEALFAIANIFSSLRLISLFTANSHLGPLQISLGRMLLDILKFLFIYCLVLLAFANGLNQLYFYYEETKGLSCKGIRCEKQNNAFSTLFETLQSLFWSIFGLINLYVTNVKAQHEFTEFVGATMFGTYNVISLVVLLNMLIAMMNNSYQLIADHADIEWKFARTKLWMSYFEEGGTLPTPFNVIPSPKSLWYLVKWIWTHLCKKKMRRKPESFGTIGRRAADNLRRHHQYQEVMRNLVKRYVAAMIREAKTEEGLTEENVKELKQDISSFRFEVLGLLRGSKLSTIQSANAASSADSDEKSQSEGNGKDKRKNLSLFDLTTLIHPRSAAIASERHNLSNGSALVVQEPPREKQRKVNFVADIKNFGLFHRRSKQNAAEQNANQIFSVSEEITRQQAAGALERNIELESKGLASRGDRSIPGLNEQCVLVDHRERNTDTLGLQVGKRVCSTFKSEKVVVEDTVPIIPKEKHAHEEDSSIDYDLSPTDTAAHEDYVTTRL

SMILES	outcome
Cc1ccnc(N2CCCCC2)c1	inactive
Cc1ccnc(N2CCCC2)c1	inactive
c1ccc(-c2cc(N3CCCC3)nc3ccccc23)cc1	inactive
Cc1cc(N2CCN(c3ccccc3C#N)CC2)nc2ccccc12	inactive
Cc1cc(N(C)CCN(C)C)nc2ccccc12	inactive
Cc1ccnc(N2CCCCC2)n1	inactive
Cc1ccnc(N2CCCCCC2)c1	inactive
Cc1ccnc(N2CCCC2)n1	inactive
c1ccc(-c2cc(N3CCCCC3)nc3ccccc23)cc1	inactive
Cc1ccnc(N2CCCCCC2)n1	inactive
Cc1cc(N2CCCCCC2)nc2c(C)cccc12	inactive
Cc1cc(N2CCCCC2)nc2c(C)cccc12	inactive
FC(F)(F)c1cc(N2CCCC2)nc2ccccc12	inactive
COc1ccc(N2CCN(c3cc(C)c4ccccc4n3)CC2)cc1	inactive
FC(F)(F)c1cc(N2CCCCC2)nc2ccccc12	inactive
Cc1cc(N2CCN(CC3CCCO3)CC2)nc2ccccc12 (stereo not given)	inactive
c1ccc(-c2cc(N3CCCCCC3)nc3ccccc23)cc1	inactive
FC(F)(F)c1cc(N2CCCCCC2)nc2ccccc12	inactive
CCc1ccc2nc(N3CCCCC3)cc(C)c2c1	inactive
COc1ccccc1N1CCN(c2cc(C)c3ccccc3n2)CC1	inactive

From PubChem BioAssay AID492994 (Johns Hopkins Ion Channel Center, 2010)
